Test [1] is described as follows: ATG_XTT_Cytotoxicity: Cytotoxicity Assessment in the Attagene TRANS-FACTORIAL HepG2 Assay (AID 2283584; active means hit-call score of the fitted dose curve at least 0.9, where 1 is the maximum;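 on AC50: cells exposed to compound for 24 h before reading; active means loss of viability signal versus DMSO baseline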). The method in brief: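 Viability endpoint from XTT after 24 h chemical exposure of reporter-transfected human HepG2 liver cells; signal loss fitted relative to DMSO negative control.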
Read-out in test [2]: solute carrier (SLCO1B1), SLCO1B1 (gene 10599)
Kind of test: LTEA_HepaRG_SLCO1B1: Life Technologies and Expression Analysis (LTEA) Assay for solute carrier (SLCO1B1) using HepaRG (AID 2283530). The following applies: mRNA level, 48 h; actives raise or lower the signal. Put shortly: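 SLCO1B1 transcript levels were quantified by TaqMan qRT-PCR using three housekeeping genes for normalization. This followed 48 h chemical exposure (100 uM top, half-log, 8 points, 0.5% DMSO) of HepaRG liver cells, with gain or loss fitted relative to DMSO.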

Read-out in test [3]: sulfotransferase 2A1 (SULT2A1), SULT2A1 (gene 6822)
Kind of test: LTEA_HepaRG_SULT2A1: Life Technologies and Expression Analysis (LTEA) Assay for sulfotransferase 2A1 (SULT2A1) using HepaRG (AID 2283531). The following applies: mRNA level, 48 h; actives raise or lower the signal. The method in brief:
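Expression change of SULT2A1, by qRT-PCR with three housekeeping-gene normalization, was scored bidirectionally versus DMSO. Cells: differentiated HepaRG, dosed in duplicate for 48 h across 8 points, highest 100 µM, half-log dilution, 0.5% DMSO.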

Read-out in test [4]: Transforming Growth Factor (TGFA), TGFA (gene 7039)
Kind of test: LTEA_HepaRG_TGFA: Life Technologies and Expression Analysis (LTEA) Assay for Transforming Growth Factor (TGFA) using HepaRG (AID 2283532). The following applies: mRNA level, 48 h; actives raise or lower the signal. The method in brief: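 HepaRG (human liver line), 48 h exposure, 8 conc. half-log down from 100 uM, 0.5% DMSO vehicle, duplicates; serum-free induction medium. TGFA mRNA by TaqMan qRT-PCR, ACTB/GAPDH/POLR2A normalization; gain/loss fit vs DMSO.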

Read-out in a further test: TIMP1, TIMP1 (gene 7076)
Description: LTEA_HepaRG_TIMP1: Life Technologies and Expression Analysis (LTEA) Assay for TIMP1 using HepaRG (AID 2283534). The settings on record: mRNA level, 48 h; actives raise or lower the signal. The method in brief: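 Bidirectional change in TIMP1 transcript versus 0.5% DMSO, measured by TaqMan qRT-PCR with three housekeeping genes for normalization. HepaRG human liver cells dosed 48 h in duplicate, top concentration 100 uM with half-log dilutions.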

Read-out in test [5]: Tumor necrosis factor receptor 1 (TNFRSF1A), TNFRSF1A (gene 7132)
Kind of test: LTEA_HepaRG_TNFRSF1A: Life Technologies and Expression Analysis (LTEA) Assay for Tumor necrosis factor receptor 1 (TNFRSF1A) using HepaRG (AID 2283535). The following applies: mRNA level, 48 h; actives raise or lower the signal. The method in brief:
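mRNA measured by qRT-PCR (TaqMan, Fluidigm arrays) against ACTB/GAPDH/POLR2A housekeepers after 48 h chemical exposure of HepaRG cells. Top concentration 100 uM, half-log 8-point series, duplicates; vehicle 0.5% DMSO, both fit directions.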

Read-out in test [6]: Thyroid Hormone Responsive (THRSP), THRSP (gene 7069)
Kind of test: LTEA_HepaRG_THRSP: Life Technologies and Expression Analysis (LTEA) Assay for Thyroid Hormone Responsive (THRSP) using HepaRG (AID 2283536). The settings on record: mRNA level, 48 h; actives raise or lower the signal. The method in brief: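 mRNA induction or loss relative to 0.5% DMSO vehicle was fitted bidirectionally across an eight-point curve whose highest exposure was 100 uM. Human HepaRG liver cells received chemicals in duplicate over 48 h before RNA extraction.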

Read-out in test [7]: UDP glucuronosyltransferase (UGT1A1), UGT1A1 (gene 54658)
Kind of test: LTEA_HepaRG_UGT1A1: Life Technologies and Expression Analysis (LTEA) Assay for UDP glucuronosyltransferase (UGT1A1) using HepaRG (AID 2283538). The following applies: mRNA level, 48 h; actives raise or lower the signal. Put shortly:
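Readout is UGT1A1 transcript level by qRT-PCR, normalized to three housekeeping genes, after 48 h chemical treatment of HepaRG cells. Concentrations ran from 100 uM down in half-log steps with 0.5% DMSO, and gain or loss relative to DMSO was fitted.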

Read-out in test [8]: UDP glucuronosyltransferase (UGT1A6), UGT1A6 (gene 54578)
Kind of test: LTEA_HepaRG_UGT1A6: Life Technologies and Expression Analysis (LTEA) Assay for UDP glucuronosyltransferase (UGT1A6) using HepaRG (AID 2283539). The following applies: mRNA level, 48 h; actives raise or lower the signal. Put shortly:
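Expression was quantified by TaqMan qRT-PCR on Fluidigm arrays with ACTB/GAPDH/POLR2A normalization and bidirectional fitting against 0.5% DMSO. HepaRG cells (~100,000/well) were treated in duplicate for 48 h at eight half-log concentrations up to 100 uM in serum-free induction medium.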

Read-out in test [9]: X-box binding protein 1 (XBP1), XBP1 (gene 7494)
Kind of test: LTEA_HepaRG_XBP1: Life Technologies and Expression Analysis (LTEA) Assay for X-box binding protein 1 (XBP1) using HepaRG (AID 2283540). The settings on record: mRNA level, 48 h; actives raise or lower the signal. The method in brief: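 XBP1 transcript by qRT-PCR (housekeeping-normalized: ACTB, GAPDH, POLR2A) after 48 h chemical treatment of HepaRG cells, 8-point half-log series topping at 100 uM, vehicle 0.5% DMSO. Gain and loss of signal fitted relative to DMSO.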

Test [10] can be described thus: LTEA_HepaRG_LDH_cytotoxicity: Cytotoxicity Assessment in the Life Technologies and Expression Analysis (LTEA) Assay (AID 2283563; active means hit-call score of the fitted dose curve at least 0.9, where 1 is the maximum). The method in brief: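 LDH release into culture medium read after 48 h chemical treatment of HepaRG cells. Duplicate wells, eight-point half-log series topping at 100 uM, 0.5% DMSO vehicle and baseline.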

Consider 18 compounds from PubChem BioAssay (EPA / NIEHS).

“And” between values parts separate entries of the source, which are not always exact repeats. Identical values can stand only once. Inconclusive results are not listed. The source made the active and inactive calls. How the source made its calls, unless noted: active means hit-call score of the fitted dose curve at least 0.9, where 1 is the maximum; inactive means score below 0.9.

`CC(O)C#N` (configuration not stated): in test [1], the compound was classed as inactive.

For orientation: AC50 means the midpoint of the concentration-response curve, whichever way the signal moves. `CCCCCCCc1ccc(O)cc1`: the outcome was “inactive” in test [2]; “inactive” in test [3]; “inactive” in test [4]; “inactive” in the test with TIMP1, TIMP1 (gene 7076); “inactive” in test [5]; “inactive” in test [6]. For the same compound, the compound was classed as inactive in test [7], in [8], in test [9] and in test [10]. The AC50 in test [1] was 152 µM (active) and 185 µM (active) and 129 µM (active).

For the compound `Cn1[nH]nnc1=S`, the outcome in [1] was inactive.

Turning to `CCOP(=S)(Oc1ccc([N+](=O)[O-])cc1)c1ccccc1` (configuration not stated), the outcome in [3] was “inactive”; in [4] it was “inactive”; in the test with TIMP1, TIMP1 (gene 7076), “inactive”; in test [5] it was “inactive”; in test [8] it was “inactive”; in test [9], “inactive”. In addition, the result in test [10] and in [1] was inactive. Besides, the AC50 was 50 µM (active) in [6] and 12.7 µM (active) in test [7].

As for `CC(C)CBr`, the result in test [1] was inactive.

For the compound `O=C(O)CF`, the compound was called inactive in [1].

`Cc1ccc([N+](=O)[O-])cc1C`: the outcome in test [2] was “inactive”; in test [3], “inactive”; in test [4], “inactive”; with TIMP1, TIMP1 (gene 7076) it was “inactive”; in test [5], “inactive”; in test [6], “inactive”. In addition, the result in [7], in test [8], in test [9], in test [10] and in test [1] was inactive.

As to `CCOP(=S)(OCC)SCS(=O)(=O)CC`, the result in [1] was inactive.

Consider `Oc1ccc(I)cc1`, for which the outcome in test [1] was inactive.

As for `O=[N+]([O-])c1ccc(Cl)c(Cl)c1`, the outcome in test [2] is “inactive”; in [3], “inactive”; in [4], “inactive”; with TIMP1, TIMP1 (gene 7076) it was “inactive”; in test [5] it was “inactive”; in test [8] it was “inactive”. Also, the compound was classed as inactive in test [9], in test [10] and in test [1]. For the same compound, the AC50 in test [6] was 10.8 µM (active); in test [7] it was 13.5 µM (active).

Regarding `O=C(O)C(Cl)Cl`, the outcome in [2] was “inactive”; in test [3], “inactive”; in test [4], “inactive”; in the test with TIMP1, TIMP1 (gene 7076), “inactive”; in [5] it was “inactive”; in [6], “inactive”. In addition, the result in test [7], in [9], in [10] and in [1] was inactive. The AC50 in [8] is 0.312 µM (active).

As to `N#Cc1ccc(O)cc1`, the compound was called inactive in [1].

With `N#Cc1c(-c2ccc(Cl)cc2)[nH]c(C(F)(F)F)c1Br`, the compound was called inactive in [1].

Take `Nc1ccc([N+](=O)[O-])cc1Cl`: the result in test [1] was inactive.

Consider `N#Cc1cc([N+](=O)[O-])ccc1N`, for which, in [1], the compound was called inactive.

Turning to `CCNc1nc(Cl)nc(NC(C)(C)C)n1`, the outcome in [2] was “inactive”; in [3], “inactive”; in [4] it was “inactive”; with TIMP1, TIMP1 (gene 7076), “inactive”; in [5], “inactive”; in test [6] it was “inactive”. Also, the compound was classed as inactive in [8], in test [9], in test [10] and in [1]. In addition, the AC50 in test [7] was 6.03 µM (active).

As to `CC(Cl)CN(C)C` (configuration not stated), in [1], the outcome was inactive.

As to `CN(C)C(=O)Cl`, the outcome is “inactive” in [2]; “inactive” in test [3]; “inactive” in [4]; “inactive” with TIMP1, TIMP1 (gene 7076); “inactive” in [5]; “inactive” in [6]. In addition, the call in test [7], in [8], in [9], in [10] and in test [1] was inactive.
